The nature of test [1]: yeast TOR pathway RPL19A-GFP modulators, primary screen, cell-based, S. cerevisiae, multiplex flow cytometry (AID 1862; in the data active = percent of DMSO control GFP below about 86%;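 note: lower values mimic rapamycin by blocking the RPL19A rise seen in DMSO cells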). The note with it: S. cerevisiae RPL19A-GFP strain, flow cytometry fluorescence, 3 h; at 10 µM; stronger effect = lower value. A general note: In flow cytometry, cells or beads pass a laser one at a time.
Test [2] can be described thus: modulators of MEP2-GFP levels in yeast, primary screen, S. cerevisiae, multiplex flow cytometry (AID 1867;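 active = GFP response, as percent of the DMSO control, above the screen-wide mean plus 3 SD, about 139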;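 note: median GFP channel fluorescence of barcode-gated MEP2-GFP cells measured by flow cytometry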). Conditions: S. cerevisiae MEP2-GFP strain, 3 h, at 10 µM, stronger effect = higher value, 100% means same as DMSO wells.
Test [3] is described as follows: modulators of CIT2-GFP expression in yeast, primary screen, S. cerevisiae, GFP fusion, multiplex flow cytometry (AID 1870;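 active = percent response above a set limit, the screen-wide mean plus 3 SD, cut at about 130% in these data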;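 note: barcoded CIT2-GFP strain pooled with four other GFP strains with rapamycin as positive control; median GFP fluorescence per well over plate mean of DMSO wells so 100% = DMSO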). Conditions: 3 h, at 10 µM, stronger effect = higher value.
Test [4] can be described thus: modulators of LAP4-GFP expression in yeast, primary screen, S. cerevisiae, multiplex flow cytometry (AID 1873;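 active = GFP signal, as percent of the solvent control, above the screen mean plus 3 SD, about 149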). The note with it: 3 h, at 10 µM, stronger effect = higher value.
Test [5] can be described thus: modulators of AGP1-GFP expression in yeast TOR pathway, primary screen, cell-based, multiplex flow cytometry, S. cerevisiae (AID 1887;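 active = GFP signal above the screen-wide mean plus 3 SD, that is over about 124.5% of the solvent control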;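 note: AGP1-GFP fusion strain of S. cerevisiae within a five-strain barcoded multiplex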). Conditions: 3 h, at 10 µM, stronger effect = higher value.
Test [6] can be described thus: inhibitors of CD8+ T cell-vesicle binding, pilot screen, LFA-1/ICAM-1 modulator project, MLPCN validation set, flow cytometry (AID 2523;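 active = response below a set limit, under 55% cells CD8-positive and vesicle-bound, and CD8 cells' 90th-percentile brightness under 279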;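 for vesicle binding response: mean PE anti-B7-1 fluorescence of CD8+ cells relative to row control; 100% = QL9-loaded vesicles with DMSO vehicle in the same plate row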). The note with it: 2C mouse CD8+ T cells, at 7 µM, stronger effect = lower value; double positive events: measured here: CD8+/vesicle+ event percentage.
Test [7] deals with Integrin beta-1 (Homo sapiens) + Integrin alpha-4 (Homo sapiens) (UniProt P13612+P05556). The experiment in a line: inhibition of HUTS-21 binding to VLA-4, pilot screen, VLA-4 allosteric modulator project, U937 cells, HUTS-21 mAb, flow cytometry, validation set (AID 2674;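 active = inhibition above 50%, about 3 SD of the validation set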;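 note: antibody binding induced by the VLA-4 ligand LDV present at three times its Kd; 0% = LDV ligand with antibody and no compound and 100% = antibody without LDV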). The note with it: HUTS-21 LIBS mAb binding, at 6.7 µM, stronger effect = higher value, binding induced by LDV ligand.

Test [8] in a line: superoxide lowering in aged yeast cells, pilot screen, validation compound set (AID 2706;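 active = superoxide response below 65% of plate, a cut near 3 SD across the whole screen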;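 note: yeast exposed to compound for one week at 30 degrees C before staining; 100% = mean of all compound wells on the same plate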). The note with it: S. cerevisiae aging, superoxide DHE fluorescence; at 10 µM; stronger effect = lower value.
For test [9], the target named is Beta-adrenergic receptor kinase 1 (Homo sapiens) (UniProt P25098). The experiment in a line: GRK2 binders displacing RNA aptamer, biochemical, validation, human GRK2, bead flow cytometry (AID 488806;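 active = aptamer binding inhibition above 30%, about 3 SD of noise from non-fluorescent compounds; inactive = inhibition at or below 30%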). The note with it: bead-bound GRK2, FAM-aptamer displacement, at 10 µM, stronger effect = higher value.
Test [10] has as its target Beta-2 adrenergic receptor (Homo sapiens) (UniProt P07550). The experiment in a line: beta2AR agonists driving receptor internalization, pilot screen, cell-based, FAP fluorogen, flow cytometry, validation set (AID 504459;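 active = percent response above 42, roughly 3 SD of non-fluorescent test compounds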;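 note: agonist-driven loss of surface beta2AR via internalization measured by FAP dye flow cytometry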). The note with it: Am2.2-beta2AR cells, FAP surface receptor flow cytometry; at 10 µM; stronger effect = higher value.
For test [11], the target named is AP-2 complex subunit beta (Homo sapiens) (UniProt P63010). The experiment in a line: inhibitors of arrestin peptide binding to AP2, pilot screen, biochemical, validation set, GST-AP2 beads, flow cytometry (AID 504541).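 Note: AP2 carries R879A mutation and is captured from E. coli lysate; bead-bound FITC arrestin peptide fluorescence measuring arrestin peptide binding to AP2; 0% = DMSO wells and 100% = excess unlabeled arrestin peptide control.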 The note with it: FITC arrestin peptide, at 10 µM, stronger effect = higher value, AP2 beta2 appendage fragment, R879A mutant.
Test [12] is described as follows: yeast V-ATPase proton transport modulators, S. cerevisiae, pHLuorin, HTS validation (AID 504600; in the data active = response above about 15%;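 note: plate controls were DMSO for no effect and reference compound for full effect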). Conditions: S. cerevisiae pHLuorin cytosolic pH, at 10 µM, stronger effect = higher value.
Test [13] deals with anti-desmoglein-3 scFv antibody binding to human DSG3. The experiment in a line: inhibitors of anti-DSG3 scFv binding to DSG3, pilot screen, biochemical, validation compound set, bead-based, flow cytometry (AID 588368;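 active = binding below the plate cutoff, the plate median minus 3 SD, with a reading above zero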;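 note: signal is the median channel fluorescence of bead-bound GFP antibody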). Conditions: Protein G beads, DSG3-Fc, scFv-GFP binding, at 10 µM, stronger effect = lower value.
The nature of test [14]: inhibitors of fungal efflux pumps CDR1, CDR2, MDR1, pilot screen, validation compound set, multiplex, phenotypic (AID 588506;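 active = efflux inhibition above 0.42, the validation set average plus 4 SD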;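 note: Nile Red retained in cells so higher fluorescence means more efflux inhibition; 0 = negative control wells and 1 = enniatin B 25 µM full block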). Conditions: S. cerevisiae pump-expressing triplex, Nile Red efflux flow cytometry; at 10 µM; stronger effect = higher value; the pumps come from Candida albicans.
Test [15] has as its target ATP-binding cassette sub-family B member 6 (Homo sapiens) (UniProt Q9NP58). The experiment in a line: ABCB6 transporter inhibitors, pilot screen, K562-ABCB6 cells, flow cytometry, validation set (AID 588550;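 active = inhibition above the screen-wide mean plus 3 SD, about 51%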;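 note: 0% = DMSO wells and 100% = benzethonium chloride 70 µM positive control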). Conditions: K562-ABCB6 porphyrin accumulation, 1 h, at 10 µM, stronger effect = higher value.
The nature of test [16]: promoters of myeloid differentiation in arrested cells, primary screen, cell-based, GFP/MAC1 double positive, flow cytometry, validation set (AID 588685;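 active = differentiation response of at least 50%, scaled between solvent and reference control, from cells with both markers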;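 note: compound exposure lasts four days before antibody staining and flow analysis; 0% = DMSO wells and 100% = 5 µM fulvestrant positive control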). The note with it: ER-HoxA9 marrow cells, stronger effect = higher value, normalized: vehicle 0, fulvestrant 100.

Results filed as inconclusive are left out. Activity calls are given as the source filed them.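 Rule for the calls, unless noted: active = inhibition above 54%, about 3 SD of non-fluorescent compounds; inactive = the rest.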

The inhibition is the relative decrease from the control value, in per cent.

Sequence of Beta-adrenergic receptor kinase 1 (Homo sapiens) (P25098 whole entry, looked up): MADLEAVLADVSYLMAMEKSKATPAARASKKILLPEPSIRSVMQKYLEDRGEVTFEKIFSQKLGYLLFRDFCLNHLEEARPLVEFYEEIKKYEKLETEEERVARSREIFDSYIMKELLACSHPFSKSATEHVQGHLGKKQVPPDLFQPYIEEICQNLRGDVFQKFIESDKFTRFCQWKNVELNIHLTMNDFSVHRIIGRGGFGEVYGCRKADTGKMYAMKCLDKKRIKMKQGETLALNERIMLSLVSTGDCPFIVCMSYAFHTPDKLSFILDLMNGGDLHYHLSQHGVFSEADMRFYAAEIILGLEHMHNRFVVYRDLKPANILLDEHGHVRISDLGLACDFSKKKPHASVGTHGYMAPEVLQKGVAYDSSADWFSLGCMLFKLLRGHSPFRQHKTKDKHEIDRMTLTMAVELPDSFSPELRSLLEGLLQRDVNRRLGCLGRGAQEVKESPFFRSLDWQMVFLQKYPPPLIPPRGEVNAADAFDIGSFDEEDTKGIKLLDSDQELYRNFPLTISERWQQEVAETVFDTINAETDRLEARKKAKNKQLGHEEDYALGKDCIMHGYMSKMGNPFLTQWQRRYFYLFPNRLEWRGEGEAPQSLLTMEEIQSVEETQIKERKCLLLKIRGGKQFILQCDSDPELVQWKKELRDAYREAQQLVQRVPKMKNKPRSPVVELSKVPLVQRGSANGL
Sequence of Integrin beta-1 (Homo sapiens) + Integrin alpha-4 (Homo sapiens) (P05556 whole entry, looked up): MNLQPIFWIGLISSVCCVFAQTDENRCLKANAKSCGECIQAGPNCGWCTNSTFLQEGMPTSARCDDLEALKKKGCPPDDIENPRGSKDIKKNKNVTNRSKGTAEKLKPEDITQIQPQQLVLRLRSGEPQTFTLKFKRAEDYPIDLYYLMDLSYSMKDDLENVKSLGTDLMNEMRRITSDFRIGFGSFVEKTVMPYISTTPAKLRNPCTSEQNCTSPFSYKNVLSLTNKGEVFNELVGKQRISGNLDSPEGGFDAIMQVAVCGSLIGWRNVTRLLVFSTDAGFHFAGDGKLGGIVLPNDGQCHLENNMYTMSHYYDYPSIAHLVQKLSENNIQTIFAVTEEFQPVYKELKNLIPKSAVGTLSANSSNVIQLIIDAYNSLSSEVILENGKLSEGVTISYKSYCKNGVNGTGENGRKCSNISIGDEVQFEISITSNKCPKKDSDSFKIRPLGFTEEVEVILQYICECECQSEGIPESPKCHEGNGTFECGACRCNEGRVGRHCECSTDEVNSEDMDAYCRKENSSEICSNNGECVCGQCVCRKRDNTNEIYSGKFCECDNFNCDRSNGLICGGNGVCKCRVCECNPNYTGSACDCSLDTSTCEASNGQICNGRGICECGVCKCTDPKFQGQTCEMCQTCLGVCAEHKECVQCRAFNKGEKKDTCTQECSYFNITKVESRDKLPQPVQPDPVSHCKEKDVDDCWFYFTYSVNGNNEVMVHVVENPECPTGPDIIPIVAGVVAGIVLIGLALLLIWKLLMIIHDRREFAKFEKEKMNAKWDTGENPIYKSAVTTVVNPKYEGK
Sequence of Integrin beta-1 (Homo sapiens) + Integrin alpha-4 (Homo sapiens) (P13612 whole entry, looked up): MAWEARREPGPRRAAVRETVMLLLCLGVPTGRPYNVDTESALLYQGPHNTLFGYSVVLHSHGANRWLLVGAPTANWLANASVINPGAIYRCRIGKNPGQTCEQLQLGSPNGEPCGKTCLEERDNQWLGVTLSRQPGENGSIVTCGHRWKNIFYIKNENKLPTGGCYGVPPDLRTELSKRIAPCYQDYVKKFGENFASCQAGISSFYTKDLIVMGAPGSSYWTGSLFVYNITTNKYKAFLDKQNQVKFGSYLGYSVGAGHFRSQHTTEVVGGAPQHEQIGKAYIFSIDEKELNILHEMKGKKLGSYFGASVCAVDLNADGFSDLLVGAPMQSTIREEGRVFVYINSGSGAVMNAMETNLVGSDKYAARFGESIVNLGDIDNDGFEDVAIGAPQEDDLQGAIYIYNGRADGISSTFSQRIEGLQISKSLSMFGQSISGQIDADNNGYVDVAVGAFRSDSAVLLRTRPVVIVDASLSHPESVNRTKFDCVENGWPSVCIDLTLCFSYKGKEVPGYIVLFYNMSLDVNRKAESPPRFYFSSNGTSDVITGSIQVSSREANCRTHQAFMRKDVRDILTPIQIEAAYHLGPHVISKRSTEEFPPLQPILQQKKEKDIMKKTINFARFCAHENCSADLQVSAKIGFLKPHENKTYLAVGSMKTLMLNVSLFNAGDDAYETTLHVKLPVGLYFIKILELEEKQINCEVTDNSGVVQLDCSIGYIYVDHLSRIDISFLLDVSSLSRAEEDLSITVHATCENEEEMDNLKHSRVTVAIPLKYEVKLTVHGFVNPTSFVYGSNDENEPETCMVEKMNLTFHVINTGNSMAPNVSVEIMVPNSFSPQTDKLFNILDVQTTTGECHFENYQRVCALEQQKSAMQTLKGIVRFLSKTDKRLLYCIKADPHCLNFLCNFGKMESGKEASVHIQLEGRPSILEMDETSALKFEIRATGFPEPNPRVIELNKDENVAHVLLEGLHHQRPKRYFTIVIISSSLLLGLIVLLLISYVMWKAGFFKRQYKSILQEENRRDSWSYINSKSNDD
Sequence of AP-2 complex subunit beta (Homo sapiens) (P63010 whole entry, looked up, the tested form may be a part, one chain of several): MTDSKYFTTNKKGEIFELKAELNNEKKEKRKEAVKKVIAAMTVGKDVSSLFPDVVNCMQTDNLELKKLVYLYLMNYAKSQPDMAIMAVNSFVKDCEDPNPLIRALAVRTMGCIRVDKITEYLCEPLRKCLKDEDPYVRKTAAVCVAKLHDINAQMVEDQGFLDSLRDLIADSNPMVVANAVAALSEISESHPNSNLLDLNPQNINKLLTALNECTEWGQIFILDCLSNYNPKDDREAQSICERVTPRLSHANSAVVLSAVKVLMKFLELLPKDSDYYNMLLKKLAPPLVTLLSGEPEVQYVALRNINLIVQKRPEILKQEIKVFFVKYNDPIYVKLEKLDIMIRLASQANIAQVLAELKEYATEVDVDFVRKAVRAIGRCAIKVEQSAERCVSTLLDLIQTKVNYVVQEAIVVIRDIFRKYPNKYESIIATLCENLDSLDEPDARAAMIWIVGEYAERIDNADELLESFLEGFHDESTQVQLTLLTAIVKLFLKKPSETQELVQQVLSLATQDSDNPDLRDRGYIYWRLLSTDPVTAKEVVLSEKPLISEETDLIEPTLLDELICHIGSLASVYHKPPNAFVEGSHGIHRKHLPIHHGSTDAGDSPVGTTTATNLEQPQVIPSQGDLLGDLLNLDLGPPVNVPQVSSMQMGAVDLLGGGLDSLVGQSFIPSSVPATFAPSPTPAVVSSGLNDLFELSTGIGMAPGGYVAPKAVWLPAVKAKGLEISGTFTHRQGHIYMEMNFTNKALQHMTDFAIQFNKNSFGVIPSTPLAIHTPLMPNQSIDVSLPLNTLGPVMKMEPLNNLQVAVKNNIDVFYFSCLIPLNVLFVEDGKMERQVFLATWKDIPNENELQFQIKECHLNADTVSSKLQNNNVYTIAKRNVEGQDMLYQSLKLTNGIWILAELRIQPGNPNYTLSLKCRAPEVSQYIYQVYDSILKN
Sequence of Beta-2 adrenergic receptor (Homo sapiens) (P07550 whole entry, looked up): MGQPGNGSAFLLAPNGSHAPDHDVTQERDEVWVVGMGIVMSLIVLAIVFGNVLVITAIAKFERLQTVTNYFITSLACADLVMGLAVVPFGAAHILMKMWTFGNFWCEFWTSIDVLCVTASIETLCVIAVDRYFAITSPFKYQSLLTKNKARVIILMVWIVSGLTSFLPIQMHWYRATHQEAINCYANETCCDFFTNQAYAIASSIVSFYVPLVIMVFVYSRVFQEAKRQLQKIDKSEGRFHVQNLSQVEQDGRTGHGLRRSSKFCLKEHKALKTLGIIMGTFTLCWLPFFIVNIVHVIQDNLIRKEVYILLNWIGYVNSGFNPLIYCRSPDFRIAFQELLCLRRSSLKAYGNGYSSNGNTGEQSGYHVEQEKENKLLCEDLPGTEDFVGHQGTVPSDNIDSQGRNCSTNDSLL
Sequence of ATP-binding cassette sub-family B member 6 (Homo sapiens) (Q9NP58 whole entry, looked up): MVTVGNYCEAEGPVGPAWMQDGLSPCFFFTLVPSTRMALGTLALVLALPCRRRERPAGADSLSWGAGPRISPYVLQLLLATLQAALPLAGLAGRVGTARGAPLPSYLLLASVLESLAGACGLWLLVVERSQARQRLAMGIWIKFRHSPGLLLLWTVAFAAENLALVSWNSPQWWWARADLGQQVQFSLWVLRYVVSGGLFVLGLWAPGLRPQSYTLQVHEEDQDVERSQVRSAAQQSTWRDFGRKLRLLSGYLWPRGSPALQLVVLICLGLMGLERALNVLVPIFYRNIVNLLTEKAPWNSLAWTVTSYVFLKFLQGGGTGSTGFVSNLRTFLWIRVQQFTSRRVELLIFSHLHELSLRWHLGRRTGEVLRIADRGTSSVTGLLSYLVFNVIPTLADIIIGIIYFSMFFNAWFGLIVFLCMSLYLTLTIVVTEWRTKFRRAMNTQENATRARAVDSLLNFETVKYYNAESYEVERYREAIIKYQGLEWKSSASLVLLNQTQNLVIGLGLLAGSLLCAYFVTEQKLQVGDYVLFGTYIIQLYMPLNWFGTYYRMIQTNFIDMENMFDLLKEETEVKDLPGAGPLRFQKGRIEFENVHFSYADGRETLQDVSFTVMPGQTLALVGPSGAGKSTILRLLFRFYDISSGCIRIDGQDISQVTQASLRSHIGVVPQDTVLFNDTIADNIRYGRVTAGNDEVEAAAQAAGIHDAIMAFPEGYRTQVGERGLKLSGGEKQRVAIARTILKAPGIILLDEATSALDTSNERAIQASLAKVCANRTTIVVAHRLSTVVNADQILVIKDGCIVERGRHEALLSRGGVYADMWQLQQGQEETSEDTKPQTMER

As for `CCCCCC#CCC#CCC#CCC#CCCCC(=O)O`, the percent of DMSO control GFP in test [1] is 106% (inactive). Also, the GFP response vs DMSO in test [2] is 108% (inactive); in test [4], 106% (inactive). Besides, the percent response of DMSO control in test [3] was 103% (inactive). Also, the GFP response, % of DMSO in [5] is 116% (inactive). This molecule came in with a double positive events in [6] of 62.5%. In [6], the vesicle binding response was 208% (inactive). Also, the inhibition in test [7] was -3.67% (inactive); in test [11], 26.9% (inactive); in [15], 2% (inactive). Further, in [8], the superoxide response (% of plate) is 123% (inactive). Also, in test [9], the aptamer binding inhibition is 62% (active). Further, the response in test [10] was -11.7% (inactive); in test [12], 4.4% (inactive). For the same molecule, the binding (% of control) in test [13] is 90.5% (inactive). For the same molecule, in test [14], the efflux inhibition (fraction of control) was 0.04 (inactive). Further, in [16], the differentiation response is -10.9% (inactive).
As to `COc1ccc(C2C3=C(OC(C)=O)c4ccccc4C3=Nc3c2c(=O)n(C)c(=O)n3C)cc1` (stereo not given), in test [1], the percent of DMSO control GFP was 105% (inactive). Moreover, the GFP response vs DMSO was 94.6% (inactive) in test [2] and 105% (inactive) in [4]. Further, the percent response of DMSO control in test [3] was 106% (inactive). In addition, the GFP response, % of DMSO in [5] is 103% (inactive). This molecule showed a double positive events in test [6] of 58.8%. In addition, in test [6], the vesicle binding response was 127% (inactive). The results for the inhibition in test [7], in [11] and in [15] were 1.59% (inactive), 0.59% (inactive) and 4% (inactive), respectively. Moreover, in test [8], the superoxide response (% of plate) was 98.4% (inactive). Also, in test [9], the aptamer binding inhibition was -1% (inactive). For the same molecule, the figures for the response in test [10] and in test [12] were -14.8% (inactive) and -2.42% (inactive), respectively. Further, the binding (% of control) in [13] is 102% (inactive). For the same molecule, in test [14], the efflux inhibition (fraction of control) is -0.02 (inactive). In test [16], the differentiation response is -11.9% (inactive).
With `COc1ccc(CNCCC2(C(C)C)CCOC(C)(C)C2)cc1` (stereo not given), in test [1], the percent of DMSO control GFP is 99.2% (inactive). Also, the GFP response vs DMSO is 107% (inactive) in [2] and 88.7% (inactive) in test [4]. The percent response of DMSO control in test [3] is 101% (inactive). Also, the GFP response, % of DMSO in test [5] was 97.2% (inactive). In [6], this molecule had a double positive events of 55.9%. The vesicle binding response in test [6] is 52.5% (inactive). In addition, the inhibition in [7] is -7.72% (inactive); in [11], -2.2% (inactive); in test [15], -1% (inactive). The superoxide response (% of plate) in test [8] was 106% (inactive). The aptamer binding inhibition in [9] was 3% (inactive). The values for the response in test [10] and in test [12] were -6.71% (inactive) and 2.72% (inactive), respectively. In test [13], the binding (% of control) was 97.2% (inactive). Also, the efflux inhibition (fraction of control) in [14] was -0.1 (inactive). For the same molecule, the differentiation response in test [16] was 0.24% (inactive).
For `COC(=O)c1cc(OC)c(OC)cc1NC(=O)CN1C(=O)c2ccccc2C1=O`, in [1], the percent of DMSO control GFP was 97.1% (inactive). The figures for the GFP response vs DMSO in test [2] and in test [4] were 113% (inactive) and 118% (inactive), respectively. The percent response of DMSO control in test [3] is 93.9% (inactive). For the same molecule, the GFP response, % of DMSO in [5] was 99.4% (inactive). In addition, the double positive events in test [6] was found to be 54.6%. Also, the vesicle binding response in [6] was 150% (inactive). For the same molecule, the results for the inhibition in [7], in test [11] and in [15] were -22.3% (inactive), -9.37% (inactive) and 2% (inactive), respectively. The superoxide response (% of plate) in test [8] was 103% (inactive). Besides, the aptamer binding inhibition in test [9] is -2% (inactive). The response in test [10] was -5.28% (inactive); in test [12], -5.26% (inactive). Moreover, the binding (% of control) in test [13] is 98.4% (inactive). Further, the efflux inhibition (fraction of control) in test [14] was -0.03 (inactive). Also, the differentiation response in test [16] was -23.2% (inactive).
Take `COCCn1c(SCCOc2ccccc2)nc2ccccc2c1=O`: the percent of DMSO control GFP in test [1] is 99.8% (inactive). Further, the GFP response vs DMSO is 108% (inactive) in test [2] and 103% (inactive) in test [4]. Besides, the percent response of DMSO control in [3] is 103% (inactive). For the same molecule, the GFP response, % of DMSO in [5] was 96.8% (inactive). Further, the double positive events in test [6] was 54%. The vesicle binding response in [6] is 154% (inactive). Also, the results for the inhibition in test [7], in [11] and in test [15] were 6.95% (inactive), -3.51% (inactive) and 18% (inactive), respectively. Besides, the superoxide response (% of plate) in test [8] was 104% (inactive). Moreover, the aptamer binding inhibition in test [9] is 5% (inactive). Further, the response was -6.97% (inactive) in [10] and 0.42% (inactive) in [12]. Moreover, in [13], the binding (% of control) is 103% (inactive). Moreover, in test [14], the efflux inhibition (fraction of control) was 0.36 (inactive). Also, the differentiation response in [16] was 1.28% (inactive).

Source of the values: PubChem BioAssay.
